Legend:
Assay in all cases: DAPPL (digital affinity profiling via proximity ligation, sequencing); 10 mM Tris-HCl pH 7.5, 50 mM NaCl, 1 mM DTT, 4% glycerol, room temperature, 30 min; GST-TFs on glutathione beads, 16-mer random dsDNA library, 0.1% formaldehyde crosslink after washing; high values mean tight binding
Details in all cases: protein: recombinant; tags: N-terminal GST; dsDNA, one strand shown
[1] = target: T1, GABPA (Homo sapiens, UniProt Q06546 1-454)
T1 sequence: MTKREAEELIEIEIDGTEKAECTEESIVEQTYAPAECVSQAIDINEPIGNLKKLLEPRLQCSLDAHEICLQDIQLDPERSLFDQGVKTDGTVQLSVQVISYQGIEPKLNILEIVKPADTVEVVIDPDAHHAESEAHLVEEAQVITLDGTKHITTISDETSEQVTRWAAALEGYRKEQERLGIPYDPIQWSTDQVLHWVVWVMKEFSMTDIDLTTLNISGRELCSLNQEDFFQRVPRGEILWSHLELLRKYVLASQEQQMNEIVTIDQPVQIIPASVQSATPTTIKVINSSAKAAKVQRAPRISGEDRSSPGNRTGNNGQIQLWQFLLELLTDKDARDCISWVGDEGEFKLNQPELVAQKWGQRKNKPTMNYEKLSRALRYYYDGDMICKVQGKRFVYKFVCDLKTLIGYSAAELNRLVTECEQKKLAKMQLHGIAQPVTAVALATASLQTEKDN
Outline: (§1)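 Beads coated with glutathione captured GST-fused human transcription factors that had been expressed in yeast, and the factors were then given DNA barcodes and pooled with a tag-only sample. The pools were incubated with 200 nmole of a random double-stranded 16-mer DNA library in Tris/NaCl/DTT/glycerol buffer for 30 min at room temperature, washed, crosslinked with 0.1% formaldehyde and proximity-ligated with BsaI/T4 ligase at 37 °C for 1 h. PCR amplification and Illumina NextSeq500 sequencing came last. Binding signal is each hexamer's read frequency for a factor divided by its frequency for the tag-only sample.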

[2] = target: T2, ELK3 (Homo sapiens, UniProt P41970 1-407)
T2 sequence: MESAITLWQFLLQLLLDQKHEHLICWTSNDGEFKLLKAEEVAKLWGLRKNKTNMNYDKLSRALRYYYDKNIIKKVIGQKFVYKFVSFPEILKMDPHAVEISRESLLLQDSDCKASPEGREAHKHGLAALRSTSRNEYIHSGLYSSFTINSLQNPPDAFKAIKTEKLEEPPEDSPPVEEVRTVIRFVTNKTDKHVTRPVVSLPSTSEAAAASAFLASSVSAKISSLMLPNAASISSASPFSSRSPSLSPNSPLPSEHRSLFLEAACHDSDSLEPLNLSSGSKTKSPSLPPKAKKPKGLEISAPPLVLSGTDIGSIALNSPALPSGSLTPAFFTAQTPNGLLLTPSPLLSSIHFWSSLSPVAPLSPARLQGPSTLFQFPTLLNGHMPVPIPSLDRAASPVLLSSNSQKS
Outline: as §1

[3] = target: ETV5 (Homo sapiens, UniProt P41161 1-510)
Outline: as §1

[4] = target: ETV1 (Homo sapiens, UniProt P50549 1-477)
Outline: as §1

[5] = target: T3, ERF (Homo sapiens, UniProt P50548 1-548)
T3 sequence: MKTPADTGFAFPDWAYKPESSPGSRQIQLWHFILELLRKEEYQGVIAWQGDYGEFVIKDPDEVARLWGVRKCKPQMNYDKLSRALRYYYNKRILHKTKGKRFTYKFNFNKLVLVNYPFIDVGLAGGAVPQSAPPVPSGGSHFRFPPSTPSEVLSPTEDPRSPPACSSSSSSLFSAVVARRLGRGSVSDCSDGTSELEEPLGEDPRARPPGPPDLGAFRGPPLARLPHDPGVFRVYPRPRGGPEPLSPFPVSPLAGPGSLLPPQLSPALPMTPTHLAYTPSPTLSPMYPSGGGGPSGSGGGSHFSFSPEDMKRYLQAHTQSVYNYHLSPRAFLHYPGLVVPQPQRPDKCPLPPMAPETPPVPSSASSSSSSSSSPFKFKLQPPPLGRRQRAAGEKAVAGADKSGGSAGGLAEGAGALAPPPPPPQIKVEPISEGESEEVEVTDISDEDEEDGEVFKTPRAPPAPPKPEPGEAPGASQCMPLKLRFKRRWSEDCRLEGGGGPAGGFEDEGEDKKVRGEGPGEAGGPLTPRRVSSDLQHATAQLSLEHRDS
Outline: as §1

[6] = target: T4, ETS2 (Homo sapiens, UniProt P15036 1-469)
T4 sequence: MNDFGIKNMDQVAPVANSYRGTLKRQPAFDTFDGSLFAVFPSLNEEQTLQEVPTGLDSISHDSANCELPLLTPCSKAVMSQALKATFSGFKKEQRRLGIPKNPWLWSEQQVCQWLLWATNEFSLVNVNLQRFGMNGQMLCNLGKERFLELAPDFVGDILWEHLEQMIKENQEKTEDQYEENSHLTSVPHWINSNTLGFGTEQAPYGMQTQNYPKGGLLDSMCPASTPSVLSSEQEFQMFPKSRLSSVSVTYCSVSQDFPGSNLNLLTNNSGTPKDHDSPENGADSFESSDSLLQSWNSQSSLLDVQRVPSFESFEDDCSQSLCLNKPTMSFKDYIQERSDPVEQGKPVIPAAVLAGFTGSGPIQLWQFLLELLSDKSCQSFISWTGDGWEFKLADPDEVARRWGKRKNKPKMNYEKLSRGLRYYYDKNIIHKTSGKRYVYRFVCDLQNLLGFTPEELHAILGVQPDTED
Outline: as §1

[7] = target: T5, ELK1 (Homo sapiens, UniProt P19419 1-428)
T5 sequence: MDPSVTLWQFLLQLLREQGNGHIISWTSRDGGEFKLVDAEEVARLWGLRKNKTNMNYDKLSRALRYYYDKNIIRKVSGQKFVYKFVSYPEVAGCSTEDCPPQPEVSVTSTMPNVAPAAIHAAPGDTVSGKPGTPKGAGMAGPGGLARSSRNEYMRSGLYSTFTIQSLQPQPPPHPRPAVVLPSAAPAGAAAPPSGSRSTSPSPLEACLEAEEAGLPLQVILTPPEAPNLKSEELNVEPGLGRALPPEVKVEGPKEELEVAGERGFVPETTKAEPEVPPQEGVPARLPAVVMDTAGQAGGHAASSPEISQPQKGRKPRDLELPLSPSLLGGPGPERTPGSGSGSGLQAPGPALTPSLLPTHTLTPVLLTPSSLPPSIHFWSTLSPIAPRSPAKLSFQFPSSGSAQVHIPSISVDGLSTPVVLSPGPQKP
Outline: as §1

[8] = target: T6, ERG (Homo sapiens, UniProt P11308 1-479)
T6 sequence: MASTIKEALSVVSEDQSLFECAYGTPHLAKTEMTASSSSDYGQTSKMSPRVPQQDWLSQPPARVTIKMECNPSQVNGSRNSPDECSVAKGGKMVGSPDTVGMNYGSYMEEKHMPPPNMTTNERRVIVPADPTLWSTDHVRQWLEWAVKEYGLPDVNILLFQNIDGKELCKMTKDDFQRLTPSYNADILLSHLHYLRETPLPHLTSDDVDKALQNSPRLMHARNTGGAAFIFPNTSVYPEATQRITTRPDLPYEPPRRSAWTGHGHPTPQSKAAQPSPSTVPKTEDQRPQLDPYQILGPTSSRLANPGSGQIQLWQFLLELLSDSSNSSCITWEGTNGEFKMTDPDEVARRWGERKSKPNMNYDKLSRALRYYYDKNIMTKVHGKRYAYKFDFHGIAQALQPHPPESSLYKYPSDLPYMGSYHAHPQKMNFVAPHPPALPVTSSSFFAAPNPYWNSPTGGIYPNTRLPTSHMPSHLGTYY
Outline: as §1

[9] = target: ELF1 (Homo sapiens, UniProt P32519 1-619)
Outline: as §1

[10] = target: T7, EHF (Homo sapiens, UniProt Q9NZC4 1-300)
T7 sequence: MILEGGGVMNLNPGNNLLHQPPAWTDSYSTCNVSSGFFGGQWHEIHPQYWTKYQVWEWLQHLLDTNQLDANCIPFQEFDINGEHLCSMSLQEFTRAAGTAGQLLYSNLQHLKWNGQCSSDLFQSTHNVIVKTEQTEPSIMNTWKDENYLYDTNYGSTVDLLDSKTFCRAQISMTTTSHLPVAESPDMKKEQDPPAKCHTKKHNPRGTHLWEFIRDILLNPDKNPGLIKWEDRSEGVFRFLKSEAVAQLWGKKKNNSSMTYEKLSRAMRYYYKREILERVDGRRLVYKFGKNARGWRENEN
Outline: as §1

[11] = target: SPIB (Homo sapiens, UniProt Q01892 1-262)
Outline: as §1

[12] = target: T8, SPIC (Homo sapiens, UniProt Q8N5J4 1-248)
T8 sequence: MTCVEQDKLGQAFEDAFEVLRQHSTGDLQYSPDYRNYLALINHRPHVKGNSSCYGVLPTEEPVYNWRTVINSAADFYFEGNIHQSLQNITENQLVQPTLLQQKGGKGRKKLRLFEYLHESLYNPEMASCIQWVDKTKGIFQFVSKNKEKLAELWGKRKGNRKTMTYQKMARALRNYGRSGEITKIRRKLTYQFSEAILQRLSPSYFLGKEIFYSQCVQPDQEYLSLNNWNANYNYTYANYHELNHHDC
Outline: as §1

[13] = target: ELF4 (Homo sapiens, UniProt Q99607 1-663)
Outline: as §1

[14] = target: T9, ELK4 (Homo sapiens, UniProt P28324-2 1-405)
T9 sequence: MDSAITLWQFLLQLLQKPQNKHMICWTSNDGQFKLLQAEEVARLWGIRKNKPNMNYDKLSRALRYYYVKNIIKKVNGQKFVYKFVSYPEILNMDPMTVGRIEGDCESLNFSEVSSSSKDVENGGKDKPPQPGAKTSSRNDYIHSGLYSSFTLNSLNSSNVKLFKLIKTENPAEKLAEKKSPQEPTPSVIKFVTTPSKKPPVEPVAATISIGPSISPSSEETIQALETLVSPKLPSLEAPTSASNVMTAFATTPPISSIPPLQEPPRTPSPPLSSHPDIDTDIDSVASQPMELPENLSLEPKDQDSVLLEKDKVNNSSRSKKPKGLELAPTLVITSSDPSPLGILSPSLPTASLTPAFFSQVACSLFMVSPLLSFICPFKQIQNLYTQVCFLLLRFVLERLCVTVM
Outline: as §1

[15] = target: T10, ELF3 (Homo sapiens, UniProt P78545 1-371)
T10 sequence: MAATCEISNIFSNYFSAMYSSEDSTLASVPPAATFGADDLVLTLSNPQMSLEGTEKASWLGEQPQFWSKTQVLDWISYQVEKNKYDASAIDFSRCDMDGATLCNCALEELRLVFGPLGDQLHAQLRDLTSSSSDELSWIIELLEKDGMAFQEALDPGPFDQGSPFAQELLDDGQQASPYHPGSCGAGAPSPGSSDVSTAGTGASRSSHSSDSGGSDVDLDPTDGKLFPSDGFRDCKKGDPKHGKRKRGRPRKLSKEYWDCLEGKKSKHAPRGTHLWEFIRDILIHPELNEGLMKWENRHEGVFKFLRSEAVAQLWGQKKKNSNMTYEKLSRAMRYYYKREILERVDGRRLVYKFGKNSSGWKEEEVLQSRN
Outline: as §1

[16] = target: T11, ETV3L (Homo sapiens, UniProt Q6ZN32 1-361)
T11 sequence: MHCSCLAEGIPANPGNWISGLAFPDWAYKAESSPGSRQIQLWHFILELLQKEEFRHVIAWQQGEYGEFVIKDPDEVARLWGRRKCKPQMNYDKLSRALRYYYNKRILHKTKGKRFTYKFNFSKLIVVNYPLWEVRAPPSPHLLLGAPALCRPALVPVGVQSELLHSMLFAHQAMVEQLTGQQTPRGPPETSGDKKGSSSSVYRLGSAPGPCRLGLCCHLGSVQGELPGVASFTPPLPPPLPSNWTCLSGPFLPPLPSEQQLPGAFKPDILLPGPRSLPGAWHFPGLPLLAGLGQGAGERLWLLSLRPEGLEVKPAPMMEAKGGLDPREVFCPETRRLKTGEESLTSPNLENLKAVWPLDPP
Outline: as §1

[17] = target: T12, SPDEF (Homo sapiens, UniProt O95238 1-335)
T12 sequence: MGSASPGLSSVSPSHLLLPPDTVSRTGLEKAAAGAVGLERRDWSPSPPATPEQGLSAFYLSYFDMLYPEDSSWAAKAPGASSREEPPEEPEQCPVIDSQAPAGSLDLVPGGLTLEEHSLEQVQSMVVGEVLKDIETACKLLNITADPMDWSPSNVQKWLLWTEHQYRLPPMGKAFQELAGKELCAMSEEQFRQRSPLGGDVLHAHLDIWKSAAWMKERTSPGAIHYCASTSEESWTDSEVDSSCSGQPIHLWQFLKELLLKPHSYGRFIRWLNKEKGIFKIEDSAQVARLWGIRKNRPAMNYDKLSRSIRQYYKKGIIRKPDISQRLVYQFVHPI
Outline: as §1

[18] = target: T13, ETV3 (Homo sapiens, UniProt P41162-2 1-143)
T13 sequence: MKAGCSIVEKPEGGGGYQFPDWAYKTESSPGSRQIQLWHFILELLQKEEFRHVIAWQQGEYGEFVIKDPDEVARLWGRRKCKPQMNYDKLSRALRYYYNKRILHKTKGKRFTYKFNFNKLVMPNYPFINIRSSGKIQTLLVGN
Outline: as §1

[19] = target: ETV6 (Homo sapiens, UniProt P41212 1-452)
Outline: as §1

Chain of ETV5 (P41161 whole entry): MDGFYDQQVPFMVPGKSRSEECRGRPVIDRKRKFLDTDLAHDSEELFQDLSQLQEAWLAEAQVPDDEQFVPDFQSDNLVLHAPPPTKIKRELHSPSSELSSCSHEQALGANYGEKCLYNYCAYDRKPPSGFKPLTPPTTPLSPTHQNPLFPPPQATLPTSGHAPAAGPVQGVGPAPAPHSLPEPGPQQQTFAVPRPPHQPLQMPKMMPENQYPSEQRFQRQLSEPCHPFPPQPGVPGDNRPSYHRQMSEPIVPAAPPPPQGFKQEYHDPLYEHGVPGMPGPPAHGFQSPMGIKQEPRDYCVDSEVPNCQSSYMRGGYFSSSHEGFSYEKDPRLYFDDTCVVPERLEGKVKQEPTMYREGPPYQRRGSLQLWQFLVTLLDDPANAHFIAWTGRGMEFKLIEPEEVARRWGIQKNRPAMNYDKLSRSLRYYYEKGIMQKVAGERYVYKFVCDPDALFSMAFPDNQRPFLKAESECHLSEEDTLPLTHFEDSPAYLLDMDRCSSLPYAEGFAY
Chain of ETV1 (P50549 whole entry): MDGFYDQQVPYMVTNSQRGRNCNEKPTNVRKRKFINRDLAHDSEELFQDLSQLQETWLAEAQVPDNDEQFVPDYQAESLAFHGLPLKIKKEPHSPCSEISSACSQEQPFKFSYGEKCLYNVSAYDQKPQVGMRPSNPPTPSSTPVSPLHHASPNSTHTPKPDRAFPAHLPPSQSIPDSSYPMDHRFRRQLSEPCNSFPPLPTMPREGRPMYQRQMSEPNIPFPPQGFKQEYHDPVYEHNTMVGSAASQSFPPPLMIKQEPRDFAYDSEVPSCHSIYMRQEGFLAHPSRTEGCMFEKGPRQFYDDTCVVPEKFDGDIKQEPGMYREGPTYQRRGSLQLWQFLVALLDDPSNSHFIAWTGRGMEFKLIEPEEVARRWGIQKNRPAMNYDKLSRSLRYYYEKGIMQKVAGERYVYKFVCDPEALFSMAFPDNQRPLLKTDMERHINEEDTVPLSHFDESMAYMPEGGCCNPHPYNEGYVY
Chain of ELF1 (P32519 whole entry): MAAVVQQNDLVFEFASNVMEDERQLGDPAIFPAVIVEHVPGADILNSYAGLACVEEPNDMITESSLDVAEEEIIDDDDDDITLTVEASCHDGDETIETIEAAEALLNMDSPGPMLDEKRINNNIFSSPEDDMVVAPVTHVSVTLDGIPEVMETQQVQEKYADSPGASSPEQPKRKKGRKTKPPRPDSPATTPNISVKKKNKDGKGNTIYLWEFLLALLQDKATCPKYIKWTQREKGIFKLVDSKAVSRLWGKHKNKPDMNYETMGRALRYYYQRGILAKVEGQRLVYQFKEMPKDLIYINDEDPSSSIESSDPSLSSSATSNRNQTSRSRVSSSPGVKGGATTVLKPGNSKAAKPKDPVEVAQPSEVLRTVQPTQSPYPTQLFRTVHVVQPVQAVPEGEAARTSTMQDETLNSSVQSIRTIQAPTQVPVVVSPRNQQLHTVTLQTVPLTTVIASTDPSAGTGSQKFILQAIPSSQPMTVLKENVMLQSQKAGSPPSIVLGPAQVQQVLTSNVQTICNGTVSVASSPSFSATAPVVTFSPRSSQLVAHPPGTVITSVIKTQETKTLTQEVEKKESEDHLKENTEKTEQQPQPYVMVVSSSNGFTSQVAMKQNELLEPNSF
Chain of ELF4 (Q99607 whole entry): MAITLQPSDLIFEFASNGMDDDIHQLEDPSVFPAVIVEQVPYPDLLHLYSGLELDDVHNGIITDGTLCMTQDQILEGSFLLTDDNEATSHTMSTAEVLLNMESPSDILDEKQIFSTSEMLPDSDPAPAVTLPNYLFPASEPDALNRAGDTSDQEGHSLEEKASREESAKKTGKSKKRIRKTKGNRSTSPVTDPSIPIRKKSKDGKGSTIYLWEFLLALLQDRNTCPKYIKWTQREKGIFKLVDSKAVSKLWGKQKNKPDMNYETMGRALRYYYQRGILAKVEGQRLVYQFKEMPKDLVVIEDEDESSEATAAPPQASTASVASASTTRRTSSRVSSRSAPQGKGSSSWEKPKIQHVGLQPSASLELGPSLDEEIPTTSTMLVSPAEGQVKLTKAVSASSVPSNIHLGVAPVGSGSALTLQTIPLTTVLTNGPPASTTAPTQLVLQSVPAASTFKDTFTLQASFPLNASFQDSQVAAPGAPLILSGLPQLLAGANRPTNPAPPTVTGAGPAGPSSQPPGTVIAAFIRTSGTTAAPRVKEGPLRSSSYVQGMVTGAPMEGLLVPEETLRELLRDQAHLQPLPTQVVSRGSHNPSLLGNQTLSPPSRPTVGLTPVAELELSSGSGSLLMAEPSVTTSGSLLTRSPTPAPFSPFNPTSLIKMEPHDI
Chain of SPIB (Q01892 whole entry): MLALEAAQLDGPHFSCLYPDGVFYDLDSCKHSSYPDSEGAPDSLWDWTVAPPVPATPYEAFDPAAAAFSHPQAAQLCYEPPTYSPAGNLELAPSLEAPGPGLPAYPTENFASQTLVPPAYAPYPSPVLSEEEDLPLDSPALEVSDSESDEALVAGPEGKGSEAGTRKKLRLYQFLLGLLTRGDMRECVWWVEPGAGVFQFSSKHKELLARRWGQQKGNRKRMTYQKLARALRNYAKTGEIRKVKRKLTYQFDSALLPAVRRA
Chain of ETV6 (P41212 whole entry): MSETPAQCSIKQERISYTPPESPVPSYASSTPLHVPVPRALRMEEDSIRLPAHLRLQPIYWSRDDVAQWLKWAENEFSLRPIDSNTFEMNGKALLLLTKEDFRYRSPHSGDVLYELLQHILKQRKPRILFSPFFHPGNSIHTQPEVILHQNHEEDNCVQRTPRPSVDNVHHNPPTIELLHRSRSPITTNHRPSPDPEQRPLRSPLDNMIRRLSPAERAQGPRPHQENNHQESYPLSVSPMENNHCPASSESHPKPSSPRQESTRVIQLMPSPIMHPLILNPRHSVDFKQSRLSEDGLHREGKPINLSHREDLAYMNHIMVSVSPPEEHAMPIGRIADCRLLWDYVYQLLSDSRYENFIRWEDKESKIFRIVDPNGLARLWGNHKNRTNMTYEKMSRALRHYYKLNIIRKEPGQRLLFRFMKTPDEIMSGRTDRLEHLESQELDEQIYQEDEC

Sequence | binding signal [1] | binding signal [2] | binding signal [3] | binding signal [4] | binding signal [5] | binding signal [6] | binding signal [7] | binding signal [8] | binding signal [9] | binding signal [10] | binding signal [11] | binding signal [12] | binding signal [13] | binding signal [14] | binding signal [15] | binding signal [16] | binding signal [17] | binding signal [18] | binding signal [19]
AGCTCG | 1.04 fold enrichment (6-mer frequency, TF over GST control) | 1.04 fold enrichment (6-mer frequency, TF over GST control) | 1.04 fold enrichment (6-mer frequency, TF over GST control) | 1.01 fold enrichment (6-mer frequency, TF over GST control) | 1.08 fold enrichment (6-mer frequency, TF over GST control) | 1.01 fold enrichment (6-mer frequency, TF over GST control) | – | – | – | – | – | – | – | – | – | – | – | – | –
CAGCCC | 1.06 fold enrichment (6-mer frequency, TF over GST control) | 1.11 fold enrichment (6-mer frequency, TF over GST control) | 1.07 fold enrichment (6-mer frequency, TF over GST control) | 1.01 fold enrichment (6-mer frequency, TF over GST control) | 1.08 fold enrichment (6-mer frequency, TF over GST control) | 1.13 fold enrichment (6-mer frequency, TF over GST control) | 1.16 fold enrichment (6-mer frequency, TF over GST control) | 1.18 fold enrichment (6-mer frequency, TF over GST control) | 1.09 fold enrichment (6-mer frequency, TF over GST control) | 1.16 fold enrichment (6-mer frequency, TF over GST control) | 1.09 fold enrichment (6-mer frequency, TF over GST control) | 1.13 fold enrichment (6-mer frequency, TF over GST control) | 1.06 fold enrichment (6-mer frequency, TF over GST control) | 1.19 fold enrichment (6-mer frequency, TF over GST control) | 1.35 fold enrichment (6-mer frequency, TF over GST control) | 1.07 fold enrichment (6-mer frequency, TF over GST control) | 1.02 fold enrichment (6-mer frequency, TF over GST control) | 1.05 fold enrichment (6-mer frequency, TF over GST control) | 1.12 fold enrichment (6-mer frequency, TF over GST control)
